# Gli-Sufu antag = antagonists of Gli-Sufu signaling. Sufu-KO-LIGHT fibroblasts, Gli luciferase reporter luminescence. inhibition, % at 5 µM. actives 0.74% (n = 340,000);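 active = inhibition above about 55%, limit read from the data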;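 note: 0% = DMSO-treated cells and 100% = wells with medium but no cells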
# CSC inhib = cancer stem cell inhibition | actives 1.1% (n = 300,000) | AID 2717 | inhibition, % at 7.5 µM | cancer stem cell-like cells viability, luminescence; in the data active = inhibition above about 75%; tested in HMLE shEcad cells
# MPTP block = inhibitors of mitochondrial permeability transition pore; isolated mouse mitochondria, Ca2+ swelling absorbance, 30 min; inhibition, % at 10 µM; actives 1.4% (n = 360,000);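 active = inhibition of 50% or more, scaled per plate between neutral and stimulator controls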;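 note: 0% = DMSO wells given calcium and 100% = 1 mM EGTA wells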
# Beta apoptosis = beta cell apoptosis inhibition; INS-1E cytokine-induced death, ATP luminescence, 48 h; percent of positive-control rescue, neutral wells zero; actives 0.8% (n = 300,000); protection from apoptosis, % (concentration not given with the values);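 active = Every replicate reaches about 75%, or at least half do and their mean reaches it too, limit read from the data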;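 note: 0% = cytokine-treated negative control wells and 100% = positive control rescue; higher means more ATP so stronger rescue from cytokine killing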
# Mdm2 MdmX PPI = disrupts the human Mdm2-MdmX interaction. SaOS-2 split-luciferase Mdm2/MdmX complementation, luminescence. inhibition, % at 8 µM. actives 3% (n = 330,000);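 active = inhibition of at least 50% at 8 µM in the primary screen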
# NR3A LBD binder = NR3A (human) ligand-binding domain modulation; Tm shift relative to glycine control, % at 25 µM; actives 2.5% (n = 340,000); AID 1259313; NR3A LBD differential scanning fluorimetry, Tm shift; 0% = protein alone, 100% = glycine-bound protein;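 active = melting temperature shift of at least 10% of the positive control shift, at one fixed dose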
# MPTP counter = mitochondrial membrane potential, counter-screen | inhibition, % at 10 µM | shares compounds with MPTP block | actives 78% (n = 5,000) | isolated mitochondria, Rhodamine 123 fluorescence | AID 624504; in the data active = inhibition above about 22%;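 note: 0% = DMSO vehicle and 100% = positive control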
# MPTP swell DR = MPTP inhibition, dose response swelling confirmation. shares compounds with MPTP block. isolated mitochondria swelling, absorbance. IC50, µM. actives 58% (n = 780); in the data active = IC50 below about 20 µM
# MPTP cs DR = counter-screen for mitochondrial permeability transition pore inhibitors, dose response | shares compounds with MPTP block | isolated mitochondria counterscreen, fluorescence read-out | IC50, µM | actives 49% (n = 780); in the data active = IC50 below about 80 µM
# Numbers without * were called inactive; i = inactive; . = not tested or not shown. Compounds with a hit are over-represented: about 6.6% of the library has one in this group of screens.
SMILES,Gli-Sufu antag,CSC inhib,MPTP block,Beta apoptosis,Mdm2 MdmX PPI,NR3A LBD binder,MPTP counter,others
ClC(Cl)=C(c1ccc(Cl)cc1)c1ccc(Cl)cc1,-2,55,77*,.,-19,0,-3,MPTP swell DR=i;MPTP cs DR=78*
O=C1NC(=O)N(c2ccccc2)C(=O)/C1=C/c1ccc(Sc2ccccc2)o1,4,28,51*,-1,.,4,43*,
CC(C)CN(C(=O)CN1CC=C(c2ccccc2)CC1)c1c(N)n(CC(C)C)c(=O)[nH]c1=O,11,-5,0,-2,-1,-1,.,
CCC(=O)c1ccc(OC(=O)N(C)c2ccccc2)cc1,11,-12,-1,-1,-72,-1,.,
COc1cc(OC)c(OC)cc1/C=C1/C(=O)NC(=O)N(Cc2ccccc2)C1=O,0,-8,60*,-3,13,2,37*,
COC(=O)C(O)(c1ccc(NC(=S)NC(=O)c2ccc(Cl)cc2Cl)c(C)c1)C(F)(F)F (stereo not drawn),5,.,86*,.,19,-2,86*,
COc1cc(CN=C(C)c2c(O)n(C3CCCCC3)c(=O)[nH]c2=O)cc(OC)c1,8,-10,6,0,18,-1,.,
CCCC12CN3CCN(CC(C3)/C1=N\NC(=O)c1ccncc1)C2,2,-13,1,.,-18,7,.,
O=C(c1cc(C(=O)NCc2ccccc2)c(=O)n(Cc2ccccc2)c1)c1cc(Br)ccc1O,9,28,84*,32,29,9,72*,
N#CC(c1ccccc1)N1CCOCC1 (stereo not drawn),4,0,0,-6,16,2,.,
Cc1cc(OC(=O)N(C)C)n(-c2ccccc2)n1,7,-1,0,-7,10,2,.,
COCCNCCOc1ccc(C(C)(C)c2ccccc2)cc1,-2,70,78*,-1,2,-1,-9,MPTP swell DR=7.7*;MPTP cs DR=>80
CCOC(=O)C(O)(c1ccc(NC(=S)NC(=O)c2ccc(Cl)cc2Cl)c(C)c1)C(F)(F)F (stereo not drawn),20,30,87*,13,21,-8,90*,
CN1C(=O)C(=Cc2ccccc2OCc2ccc(C(=O)O)cc2)C(=O)N(C)C1=O,-14,-7,-4,-9,-15,-2,.,
CCC(=C(c1ccc(O)cc1)c1ccc(OCCN(C)C)cc1)c1ccccc1,.,.,-1,.,.,.,.,MPTP swell DR=i;MPTP cs DR=>80
CCOC(=O)C(O)(c1ccc(NC(=S)NC(=O)c2ccc(Cl)cc2Cl)cc1)C(F)(F)F (stereo not drawn),3,.,4,.,27,0,.,
COC(=O)C(O)(c1ccc(NC(=S)NC(=O)c2ccc(Cl)cc2Cl)cc1)C(F)(F)F (stereo not drawn),7,12,6,2,18,3,.,
CCCCN1C(=O)C(C2c3ccccc3C(=O)N2Cc2ccccc2)C(=O)NC1=S (stereo not drawn),2,1,-2,-4,10,4,.,
CCC12CN3CCN(CC(C3)/C1=N/NC(=O)c1ccncc1)C2,.,-7,-2,.,22,-3,.,
CN1CCC(O)(c2ccccc2)C(C(=O)c2ccccc2)C1 (stereo not drawn),2,6,55*,-3,-2,-3,2,MPTP swell DR=i;MPTP cs DR=>80
CN1C(=O)C(=Cc2ccccc2OCc2ccccc2Cl)C(=O)N(C)C1=O,-5,19,61*,-9,13,-1,44*,
Oc1c(Cl)c(Cl)c(Cl)c(Cl)c1Cl,-19,71,73*,6,-13,19*,88*,

# Screening data: PubChem BioAssay, several laboratories
